Holding throughout (experiment): DAPPL (digital affinity profiling via proximity ligation, sequencing); 10 mM Tris-HCl pH 7.5, 50 mM NaCl, 1 mM DTT, 4% glycerol, room temperature, 30 min; GST-TFs on glutathione beads, 16-mer random dsDNA library, 0.1% formaldehyde crosslink after washing; high values mean tight binding
Experiment [1] deals with T1, FEV (Homo sapiens, UniProt Q99581 1-238).
T1 sequence: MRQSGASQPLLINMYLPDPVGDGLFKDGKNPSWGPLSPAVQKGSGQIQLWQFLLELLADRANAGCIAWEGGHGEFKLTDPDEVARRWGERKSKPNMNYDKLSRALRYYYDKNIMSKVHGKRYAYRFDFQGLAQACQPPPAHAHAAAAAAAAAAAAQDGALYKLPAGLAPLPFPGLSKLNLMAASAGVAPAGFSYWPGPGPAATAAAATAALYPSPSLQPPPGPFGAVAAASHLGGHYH
Conditions: protein: recombinant; tags: N-terminal GST; dsDNA, one strand shown. In outline:
(§1)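 Human transcription factors were made in yeast as GST fusions, captured on glutathione beads and barcoded with DNA. With a tag-only sample included, the pool was incubated with 200 nmole of a random double-stranded 16-mer DNA library in Tris/NaCl/DTT/glycerol buffer at room temperature for 30 min, then crosslinked with 0.1% formaldehyde after washing, ligated by proximity, amplified and sequenced. For binding signal, each hexamer's read frequency for a factor is divided by its frequency for the tag-only sample.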

Experiment [2] addresses ETV5 (Homo sapiens, UniProt P41161 1-510). Conditions: protein: recombinant; tags: N-terminal GST; dsDNA, one strand shown. In outline:
as §1

In experiment [3] the target is HSF1 (Homo sapiens, UniProt Q00613 1-529). Conditions: protein: recombinant; tags: N-terminal GST; chain copies: 3; dsDNA, one strand shown. In outline: as §1
In experiment [4] the target is T2, SPIC (Homo sapiens, UniProt Q8N5J4 1-248).
T2 sequence: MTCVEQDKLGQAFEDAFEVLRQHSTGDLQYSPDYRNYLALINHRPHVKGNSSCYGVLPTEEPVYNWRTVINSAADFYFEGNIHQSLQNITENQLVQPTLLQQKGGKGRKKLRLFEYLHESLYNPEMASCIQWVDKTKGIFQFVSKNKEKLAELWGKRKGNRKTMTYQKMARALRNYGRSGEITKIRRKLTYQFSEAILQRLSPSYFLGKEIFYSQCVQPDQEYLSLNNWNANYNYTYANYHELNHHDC
Conditions: protein: recombinant; tags: N-terminal GST; dsDNA, one strand shown. In short, it runs like this: as §1

The target in experiment [5] is ELF4 (Homo sapiens, UniProt Q99607 1-663). As to conditions: protein: recombinant; tags: N-terminal GST; dsDNA, one strand shown. In outline: as §1
Experiment [6] addresses T3, ELK4 (Homo sapiens, UniProt P28324-2 1-405).
T3 sequence: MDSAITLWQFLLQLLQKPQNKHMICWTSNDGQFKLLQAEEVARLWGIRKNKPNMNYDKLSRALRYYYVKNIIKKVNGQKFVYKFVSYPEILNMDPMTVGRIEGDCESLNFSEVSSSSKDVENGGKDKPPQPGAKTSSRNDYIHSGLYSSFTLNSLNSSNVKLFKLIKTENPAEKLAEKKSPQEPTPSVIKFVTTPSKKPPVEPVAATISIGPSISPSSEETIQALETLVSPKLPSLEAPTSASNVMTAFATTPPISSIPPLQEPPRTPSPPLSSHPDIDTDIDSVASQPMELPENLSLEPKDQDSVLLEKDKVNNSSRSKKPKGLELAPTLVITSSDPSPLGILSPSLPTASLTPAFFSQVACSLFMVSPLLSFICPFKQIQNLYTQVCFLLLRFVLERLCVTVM
As to conditions: protein: recombinant; tags: N-terminal GST; dsDNA, one strand shown. In outline:
as §1

The target in experiment [7] is T4, ETV2 (Homo sapiens, UniProt O00321 1-342).
T4 sequence: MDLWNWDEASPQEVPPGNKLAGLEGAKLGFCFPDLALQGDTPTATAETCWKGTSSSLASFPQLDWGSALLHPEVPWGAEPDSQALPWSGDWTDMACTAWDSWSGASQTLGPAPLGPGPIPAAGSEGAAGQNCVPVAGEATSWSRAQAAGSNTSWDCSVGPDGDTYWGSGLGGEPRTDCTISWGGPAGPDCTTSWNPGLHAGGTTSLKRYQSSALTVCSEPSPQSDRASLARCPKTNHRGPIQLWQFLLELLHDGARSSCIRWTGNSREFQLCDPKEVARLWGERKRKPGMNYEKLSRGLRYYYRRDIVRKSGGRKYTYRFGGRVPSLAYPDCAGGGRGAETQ
As to conditions: protein: recombinant; tags: N-terminal GST; dsDNA, one strand shown. In outline:
as §1

Experiment [8] addresses T5, ELF3 (Homo sapiens, UniProt P78545 1-371).
T5 sequence: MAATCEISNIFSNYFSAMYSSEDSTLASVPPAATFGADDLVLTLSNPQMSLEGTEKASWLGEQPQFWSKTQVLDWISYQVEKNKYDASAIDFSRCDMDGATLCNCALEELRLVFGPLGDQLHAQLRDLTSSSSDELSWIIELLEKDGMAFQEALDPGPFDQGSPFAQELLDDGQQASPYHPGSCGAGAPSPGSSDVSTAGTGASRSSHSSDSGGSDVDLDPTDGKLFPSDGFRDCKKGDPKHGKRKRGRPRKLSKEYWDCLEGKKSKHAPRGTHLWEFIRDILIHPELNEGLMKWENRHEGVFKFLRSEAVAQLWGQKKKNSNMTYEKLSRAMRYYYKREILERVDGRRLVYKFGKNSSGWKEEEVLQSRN
As to conditions: protein: recombinant; tags: N-terminal GST; dsDNA, one strand shown. In short, it runs like this: as §1

In experiment [9] the target is CRX (Homo sapiens, UniProt O43186 1-299). Conditions: protein: recombinant; tags: N-terminal GST; dsDNA, one strand shown. In short, it runs like this: as §1
Experiment [10] has as its target ETV1 (Homo sapiens, UniProt P50549 1-477). As to conditions: protein: recombinant; tags: N-terminal GST; dsDNA, one strand shown. In outline:
as §1

Experiment [11] has as its target T6, ERF (Homo sapiens, UniProt P50548 1-548).
T6 sequence: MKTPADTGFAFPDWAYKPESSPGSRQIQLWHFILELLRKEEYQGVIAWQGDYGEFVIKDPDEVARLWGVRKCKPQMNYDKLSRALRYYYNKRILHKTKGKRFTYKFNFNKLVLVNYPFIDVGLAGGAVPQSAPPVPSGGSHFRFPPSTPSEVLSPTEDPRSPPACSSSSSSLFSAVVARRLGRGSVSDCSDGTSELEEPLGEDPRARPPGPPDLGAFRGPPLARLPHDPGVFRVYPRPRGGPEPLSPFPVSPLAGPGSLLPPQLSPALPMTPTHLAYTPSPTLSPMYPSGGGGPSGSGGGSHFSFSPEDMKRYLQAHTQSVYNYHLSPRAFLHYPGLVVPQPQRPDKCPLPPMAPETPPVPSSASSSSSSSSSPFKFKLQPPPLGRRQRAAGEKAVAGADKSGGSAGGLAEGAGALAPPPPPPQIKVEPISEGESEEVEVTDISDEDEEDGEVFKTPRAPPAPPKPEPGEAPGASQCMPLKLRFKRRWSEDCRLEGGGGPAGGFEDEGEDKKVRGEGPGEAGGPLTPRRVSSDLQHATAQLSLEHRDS
Conditions: protein: recombinant; tags: N-terminal GST; dsDNA, one strand shown. In short, it runs like this: as §1

Experiment [12] has as its target T7, ETV3L (Homo sapiens, UniProt Q6ZN32 1-361).
T7 sequence: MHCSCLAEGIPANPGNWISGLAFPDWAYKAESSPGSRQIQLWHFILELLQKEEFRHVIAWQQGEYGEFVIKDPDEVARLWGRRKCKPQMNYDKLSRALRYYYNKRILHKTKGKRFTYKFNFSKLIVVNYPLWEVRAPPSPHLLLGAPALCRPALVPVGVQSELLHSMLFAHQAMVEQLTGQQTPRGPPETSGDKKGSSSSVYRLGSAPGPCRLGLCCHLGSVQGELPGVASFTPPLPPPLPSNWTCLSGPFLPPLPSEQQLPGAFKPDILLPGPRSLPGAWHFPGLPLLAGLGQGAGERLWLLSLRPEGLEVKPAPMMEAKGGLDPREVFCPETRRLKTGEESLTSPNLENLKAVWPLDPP
Conditions: protein: recombinant; tags: N-terminal GST; dsDNA, one strand shown. In short, it runs like this:
as §1

Experiment [13] concerns the target T8, ETS2 (Homo sapiens, UniProt P15036 1-469).
T8 sequence: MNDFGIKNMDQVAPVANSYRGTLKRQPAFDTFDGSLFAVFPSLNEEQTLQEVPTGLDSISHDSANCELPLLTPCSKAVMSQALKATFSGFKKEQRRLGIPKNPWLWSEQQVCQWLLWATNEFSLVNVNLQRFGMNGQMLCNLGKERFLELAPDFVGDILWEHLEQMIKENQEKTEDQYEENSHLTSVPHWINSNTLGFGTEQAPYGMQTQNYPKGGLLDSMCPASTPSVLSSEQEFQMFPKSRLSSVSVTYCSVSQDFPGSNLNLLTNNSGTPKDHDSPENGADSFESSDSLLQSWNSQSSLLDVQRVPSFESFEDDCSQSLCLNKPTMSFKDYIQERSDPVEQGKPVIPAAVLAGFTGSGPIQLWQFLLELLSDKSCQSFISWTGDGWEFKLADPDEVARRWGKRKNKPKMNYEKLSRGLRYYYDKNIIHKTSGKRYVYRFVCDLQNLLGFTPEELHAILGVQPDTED
As to conditions: protein: recombinant; tags: N-terminal GST; dsDNA, one strand shown. In short, it runs like this: as §1

Experiment [14] addresses T9, SPDEF (Homo sapiens, UniProt O95238 1-335).
T9 sequence: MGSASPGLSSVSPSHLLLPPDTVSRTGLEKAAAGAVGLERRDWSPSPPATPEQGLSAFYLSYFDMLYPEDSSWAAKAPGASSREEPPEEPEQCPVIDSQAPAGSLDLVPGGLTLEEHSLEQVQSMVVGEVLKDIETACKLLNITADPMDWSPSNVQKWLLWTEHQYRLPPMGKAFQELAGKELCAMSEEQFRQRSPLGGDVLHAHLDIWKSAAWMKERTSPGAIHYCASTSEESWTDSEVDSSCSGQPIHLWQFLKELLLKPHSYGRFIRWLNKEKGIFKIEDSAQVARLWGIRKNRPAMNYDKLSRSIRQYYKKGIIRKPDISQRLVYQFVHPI
As to conditions: protein: recombinant; tags: N-terminal GST; dsDNA, one strand shown. In short, it runs like this: as §1

Experiment [15] deals with T10, ETV7 (Homo sapiens, UniProt Q9Y603 1-341).
T10 sequence: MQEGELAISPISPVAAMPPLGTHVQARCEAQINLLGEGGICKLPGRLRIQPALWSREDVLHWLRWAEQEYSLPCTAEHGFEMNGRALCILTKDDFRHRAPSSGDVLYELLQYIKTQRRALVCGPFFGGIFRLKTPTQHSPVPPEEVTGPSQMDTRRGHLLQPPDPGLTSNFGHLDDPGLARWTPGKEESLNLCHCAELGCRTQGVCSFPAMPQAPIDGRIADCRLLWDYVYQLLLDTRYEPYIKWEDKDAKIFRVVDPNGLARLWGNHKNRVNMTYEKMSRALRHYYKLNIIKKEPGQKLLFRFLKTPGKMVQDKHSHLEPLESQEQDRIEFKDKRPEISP
As to conditions: protein: recombinant; tags: N-terminal GST; dsDNA, one strand shown. In outline: as §1

Experiment [16] has as its target T11, ELF5 (Homo sapiens, UniProt Q9UKW6-2 1-255).
T11 sequence: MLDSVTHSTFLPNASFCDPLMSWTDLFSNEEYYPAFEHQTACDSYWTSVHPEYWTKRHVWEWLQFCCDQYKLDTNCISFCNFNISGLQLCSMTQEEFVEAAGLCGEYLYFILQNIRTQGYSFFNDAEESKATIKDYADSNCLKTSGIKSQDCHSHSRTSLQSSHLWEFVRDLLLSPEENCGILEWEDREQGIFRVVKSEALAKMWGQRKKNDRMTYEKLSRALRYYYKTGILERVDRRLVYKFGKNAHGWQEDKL
Conditions: protein: recombinant; tags: N-terminal GST; dsDNA, one strand shown. In short, it runs like this:
as §1

Experiment [17] addresses T12, ETV3 (Homo sapiens, UniProt P41162-2 1-143).
T12 sequence: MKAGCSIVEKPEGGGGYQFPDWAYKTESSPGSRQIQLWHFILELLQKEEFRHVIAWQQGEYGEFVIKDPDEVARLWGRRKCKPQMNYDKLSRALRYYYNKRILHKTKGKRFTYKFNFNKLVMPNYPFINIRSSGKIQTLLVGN
As to conditions: protein: recombinant; tags: N-terminal GST; dsDNA, one strand shown. In outline:
as §1

Experiment [18] has as its target ETV6 (Homo sapiens, UniProt P41212 1-452). As to conditions: protein: recombinant; tags: N-terminal GST; dsDNA, one strand shown. In outline: as §1

Chain of ETV1 (P50549 whole entry): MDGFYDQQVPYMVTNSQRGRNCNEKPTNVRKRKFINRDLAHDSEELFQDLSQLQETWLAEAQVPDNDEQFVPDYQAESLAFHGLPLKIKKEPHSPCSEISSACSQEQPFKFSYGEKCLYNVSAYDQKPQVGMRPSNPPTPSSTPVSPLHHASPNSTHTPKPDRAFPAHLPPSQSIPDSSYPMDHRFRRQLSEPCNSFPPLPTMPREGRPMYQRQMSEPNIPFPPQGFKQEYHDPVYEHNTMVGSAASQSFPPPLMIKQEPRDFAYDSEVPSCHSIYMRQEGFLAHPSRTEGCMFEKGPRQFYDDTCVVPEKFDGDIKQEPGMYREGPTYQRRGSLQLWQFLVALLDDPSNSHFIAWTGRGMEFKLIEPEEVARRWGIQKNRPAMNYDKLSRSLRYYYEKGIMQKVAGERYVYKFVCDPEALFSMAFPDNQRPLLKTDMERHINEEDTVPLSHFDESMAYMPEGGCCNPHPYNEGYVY
Chain of ETV5 (P41161 whole entry): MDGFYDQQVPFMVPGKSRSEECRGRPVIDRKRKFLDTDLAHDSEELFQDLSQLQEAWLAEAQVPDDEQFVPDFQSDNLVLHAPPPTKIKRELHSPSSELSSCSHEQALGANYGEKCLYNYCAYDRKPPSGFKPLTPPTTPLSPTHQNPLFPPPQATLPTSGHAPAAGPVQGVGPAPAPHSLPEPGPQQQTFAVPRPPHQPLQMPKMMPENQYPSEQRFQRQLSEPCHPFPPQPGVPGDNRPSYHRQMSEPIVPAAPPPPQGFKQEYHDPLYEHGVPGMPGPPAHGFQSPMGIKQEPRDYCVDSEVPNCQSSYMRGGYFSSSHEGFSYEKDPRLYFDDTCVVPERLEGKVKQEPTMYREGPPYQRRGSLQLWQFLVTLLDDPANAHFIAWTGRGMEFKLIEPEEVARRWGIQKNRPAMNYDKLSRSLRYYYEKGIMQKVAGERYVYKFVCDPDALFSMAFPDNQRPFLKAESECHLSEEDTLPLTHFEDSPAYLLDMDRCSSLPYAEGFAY
Chain of HSF1 (Q00613 whole entry): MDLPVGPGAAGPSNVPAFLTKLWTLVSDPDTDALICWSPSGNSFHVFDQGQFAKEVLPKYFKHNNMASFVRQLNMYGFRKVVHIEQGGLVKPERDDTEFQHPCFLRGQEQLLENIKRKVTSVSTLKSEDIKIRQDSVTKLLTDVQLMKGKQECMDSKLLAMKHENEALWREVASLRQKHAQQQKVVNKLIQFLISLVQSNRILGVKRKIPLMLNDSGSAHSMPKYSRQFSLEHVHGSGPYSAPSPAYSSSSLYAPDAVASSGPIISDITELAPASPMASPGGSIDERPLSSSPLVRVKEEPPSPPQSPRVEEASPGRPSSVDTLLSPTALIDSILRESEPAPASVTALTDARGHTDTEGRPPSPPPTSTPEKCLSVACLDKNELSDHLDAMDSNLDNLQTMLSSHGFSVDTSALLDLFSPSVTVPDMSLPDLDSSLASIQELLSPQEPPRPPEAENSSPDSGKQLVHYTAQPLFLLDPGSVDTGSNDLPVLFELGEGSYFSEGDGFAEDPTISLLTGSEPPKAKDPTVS
Chain of ETV6 (P41212 whole entry): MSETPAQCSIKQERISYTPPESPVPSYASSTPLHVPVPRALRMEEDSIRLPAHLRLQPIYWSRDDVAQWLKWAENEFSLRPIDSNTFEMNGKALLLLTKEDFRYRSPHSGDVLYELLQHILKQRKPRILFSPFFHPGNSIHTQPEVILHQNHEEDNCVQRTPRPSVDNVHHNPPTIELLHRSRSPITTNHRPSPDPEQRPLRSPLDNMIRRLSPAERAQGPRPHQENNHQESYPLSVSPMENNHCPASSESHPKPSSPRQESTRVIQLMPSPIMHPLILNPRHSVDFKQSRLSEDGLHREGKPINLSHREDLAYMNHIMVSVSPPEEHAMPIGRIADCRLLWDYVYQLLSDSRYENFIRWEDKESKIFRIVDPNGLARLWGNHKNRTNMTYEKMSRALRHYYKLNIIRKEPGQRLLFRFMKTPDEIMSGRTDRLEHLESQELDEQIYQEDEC
Chain of ELF4 (Q99607 whole entry): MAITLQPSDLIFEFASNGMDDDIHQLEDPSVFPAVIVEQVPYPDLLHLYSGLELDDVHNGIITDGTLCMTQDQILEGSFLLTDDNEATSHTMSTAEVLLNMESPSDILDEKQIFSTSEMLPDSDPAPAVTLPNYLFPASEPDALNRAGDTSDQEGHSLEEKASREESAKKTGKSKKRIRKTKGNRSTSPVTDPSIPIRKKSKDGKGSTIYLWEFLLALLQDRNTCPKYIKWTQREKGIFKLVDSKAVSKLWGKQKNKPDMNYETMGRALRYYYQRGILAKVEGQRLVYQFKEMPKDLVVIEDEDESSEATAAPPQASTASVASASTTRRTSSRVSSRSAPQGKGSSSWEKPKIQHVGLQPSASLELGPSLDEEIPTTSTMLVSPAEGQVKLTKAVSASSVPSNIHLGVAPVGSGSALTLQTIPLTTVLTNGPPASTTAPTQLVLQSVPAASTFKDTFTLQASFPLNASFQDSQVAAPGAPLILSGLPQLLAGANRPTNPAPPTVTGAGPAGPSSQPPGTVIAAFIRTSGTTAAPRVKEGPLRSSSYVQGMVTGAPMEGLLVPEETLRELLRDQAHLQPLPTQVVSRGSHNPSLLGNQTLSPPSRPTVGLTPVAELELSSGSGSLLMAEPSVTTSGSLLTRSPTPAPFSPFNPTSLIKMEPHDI
Chain of CRX (O43186 whole entry): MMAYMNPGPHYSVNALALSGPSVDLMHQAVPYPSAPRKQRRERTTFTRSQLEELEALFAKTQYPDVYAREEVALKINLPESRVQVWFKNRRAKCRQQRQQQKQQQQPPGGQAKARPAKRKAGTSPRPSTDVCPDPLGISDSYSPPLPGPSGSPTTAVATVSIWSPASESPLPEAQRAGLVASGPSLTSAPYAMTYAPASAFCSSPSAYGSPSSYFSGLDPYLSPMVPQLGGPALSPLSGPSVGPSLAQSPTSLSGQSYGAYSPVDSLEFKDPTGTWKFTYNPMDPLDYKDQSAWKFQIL

On to TCTGCA, for which the binding signal in [1] was 1.43 fold enrichment (6-mer frequency, TF over GST control); in experiment [2] it was 1.36 fold enrichment (6-mer frequency, TF over GST control); in [3] it was 1.26 fold enrichment (6-mer frequency, TF over GST control); in [4] it was 1.36 fold enrichment (6-mer frequency, TF over GST control); in experiment [5], 1.42 fold enrichment (6-mer frequency, TF over GST control); in [6], 1.43 fold enrichment (6-mer frequency, TF over GST control). The binding signal in experiment [7] is 1.2 fold enrichment (6-mer frequency, TF over GST control); in experiment [8] it was 1.36 fold enrichment (6-mer frequency, TF over GST control); in [9], 1.25 fold enrichment (6-mer frequency, TF over GST control); in experiment [10], 1.26 fold enrichment (6-mer frequency, TF over GST control); in experiment [11], 1.29 fold enrichment (6-mer frequency, TF over GST control); in [12], 1.42 fold enrichment (6-mer frequency, TF over GST control). Also, the binding signal in experiment [13] was 1.34 fold enrichment (6-mer frequency, TF over GST control); in [14], 1.32 fold enrichment (6-mer frequency, TF over GST control); in experiment [15], 1.28 fold enrichment (6-mer frequency, TF over GST control); in [16] it was 1.29 fold enrichment (6-mer frequency, TF over GST control); in experiment [17], 1.2 fold enrichment (6-mer frequency, TF over GST control); in experiment [18] it was 1.23 fold enrichment (6-mer frequency, TF over GST control).

Values taken from PMC7862700, “An all-to-all approach to the identification of sequence-specific readers for epigenetic DNA modifications on cytosine”.
